# Test results reported in PubChem BioAssay.
# Values joined by “and” are separate entries in the source; they are usually repeats but may differ in a detail not shown here. Equal entries are not always repeated. Some compounds were tested as several samples or in several runs, with calls that do not always agree. Active and inactive are the calls of the source.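 How the source made its calls, unless noted: active means superoxide response below 65% of plate, a cut near 3 SD across the whole screen; inactive means the rest.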
# What was measured:
# [1] = yeast AGP1-GFP fluorescence change, single-dose – cell-based, flow cytometry, S. cerevisiae, cherry picks, confirmation (AID 2273;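 active means GFP response above 150% of the DMSO level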;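 further: median GFP channel fluorescence over the whole cell population gate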); conditions: S. cerevisiae AGP1-GFP strain, 3 h, at 10 µM
# [2] = target: Integrin beta-1 (Homo sapiens) + Integrin alpha-4 (Homo sapiens) (UniProt P13612+P05556); test: alpha4beta1 integrin LIBS antibody binding reduction – U937 cells, HUTS-21 mAb, flow cytometry, validation set, VLA-4 allosteric modulator project, pilot screen (AID 2674;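 active means inhibition above 50%, about 3 SD of the validation set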;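 further: antibody binding induced by the VLA-4 ligand LDV present at three times its Kd; 0% = LDV ligand with antibody and no compound and 100% = antibody without LDV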); conditions: HUTS-21 LIBS mAb binding, at 6.7 µM, stronger effect = higher value, binding induced by LDV ligand
# Sequence of Integrin beta-1 (Homo sapiens) + Integrin alpha-4 (Homo sapiens) (P05556 whole entry, looked up): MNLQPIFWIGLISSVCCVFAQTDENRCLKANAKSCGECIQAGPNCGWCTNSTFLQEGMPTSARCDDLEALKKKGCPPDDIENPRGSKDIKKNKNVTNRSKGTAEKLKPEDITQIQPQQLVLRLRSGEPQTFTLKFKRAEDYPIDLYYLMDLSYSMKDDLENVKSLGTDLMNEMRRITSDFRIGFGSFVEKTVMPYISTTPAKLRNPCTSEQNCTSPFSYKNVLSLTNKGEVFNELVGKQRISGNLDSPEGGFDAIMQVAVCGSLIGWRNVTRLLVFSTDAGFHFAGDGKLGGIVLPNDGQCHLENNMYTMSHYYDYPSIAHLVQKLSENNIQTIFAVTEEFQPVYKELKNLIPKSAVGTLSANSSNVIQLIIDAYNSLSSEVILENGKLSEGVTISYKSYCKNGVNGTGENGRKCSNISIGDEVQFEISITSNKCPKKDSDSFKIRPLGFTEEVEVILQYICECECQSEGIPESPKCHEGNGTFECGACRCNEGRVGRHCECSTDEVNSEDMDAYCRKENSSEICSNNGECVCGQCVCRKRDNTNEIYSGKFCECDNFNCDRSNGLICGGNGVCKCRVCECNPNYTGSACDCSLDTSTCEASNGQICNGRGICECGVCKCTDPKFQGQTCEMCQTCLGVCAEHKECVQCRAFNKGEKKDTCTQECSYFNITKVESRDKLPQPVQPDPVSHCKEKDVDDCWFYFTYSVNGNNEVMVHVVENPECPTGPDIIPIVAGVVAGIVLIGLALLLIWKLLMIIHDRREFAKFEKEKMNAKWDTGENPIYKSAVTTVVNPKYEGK
# Sequence of Integrin beta-1 (Homo sapiens) + Integrin alpha-4 (Homo sapiens) (P13612 whole entry, looked up): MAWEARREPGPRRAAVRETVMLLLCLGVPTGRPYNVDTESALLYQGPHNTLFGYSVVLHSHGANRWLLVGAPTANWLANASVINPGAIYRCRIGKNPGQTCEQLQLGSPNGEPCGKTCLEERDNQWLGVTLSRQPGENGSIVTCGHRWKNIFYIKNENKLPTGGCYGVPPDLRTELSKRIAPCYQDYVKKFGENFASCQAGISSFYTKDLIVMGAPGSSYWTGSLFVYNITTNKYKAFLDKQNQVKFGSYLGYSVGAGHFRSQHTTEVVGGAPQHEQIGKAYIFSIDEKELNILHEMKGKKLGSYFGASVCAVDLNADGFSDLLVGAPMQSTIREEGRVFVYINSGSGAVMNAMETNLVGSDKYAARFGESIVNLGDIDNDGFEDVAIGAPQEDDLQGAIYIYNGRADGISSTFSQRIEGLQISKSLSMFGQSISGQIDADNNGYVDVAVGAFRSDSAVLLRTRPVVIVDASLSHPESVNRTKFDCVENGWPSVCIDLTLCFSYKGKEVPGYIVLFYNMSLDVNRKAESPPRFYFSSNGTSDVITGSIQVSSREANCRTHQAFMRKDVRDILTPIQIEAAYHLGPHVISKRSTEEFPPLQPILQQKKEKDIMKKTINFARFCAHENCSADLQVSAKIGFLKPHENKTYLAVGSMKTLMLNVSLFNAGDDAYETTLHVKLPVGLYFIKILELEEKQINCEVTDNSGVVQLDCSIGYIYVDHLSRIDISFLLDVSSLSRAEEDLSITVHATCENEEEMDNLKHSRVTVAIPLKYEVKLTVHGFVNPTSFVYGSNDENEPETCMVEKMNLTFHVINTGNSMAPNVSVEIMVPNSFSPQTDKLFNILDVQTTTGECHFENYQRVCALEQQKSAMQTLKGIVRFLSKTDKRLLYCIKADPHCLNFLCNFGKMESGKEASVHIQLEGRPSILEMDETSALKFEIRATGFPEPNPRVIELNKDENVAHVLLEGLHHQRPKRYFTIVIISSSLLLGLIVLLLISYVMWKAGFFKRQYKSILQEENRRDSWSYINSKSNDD
# [3] = calorie-restriction mimetic ROS inhibitors, yeast – validation compound set, pilot screen (AID 2706);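 further: yeast exposed to compound for one week at 30 degrees C before staining; 100% = mean of all compound wells on the same plate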; conditions: S. cerevisiae aging, superoxide DHE fluorescence; at 10 µM; stronger effect = lower value
# [4] = target: Beta-adrenergic receptor kinase 1 (Homo sapiens) (UniProt P25098); test: GRK2 binders displacing RNA aptamer, biochemical, validation, human GRK2, bead flow cytometry (AID 488806;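 active means aptamer binding inhibition above 30%, about 3 SD of noise from non-fluorescent compounds; inactive means inhibition at or below 30%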); conditions: bead-bound GRK2, FAM-aptamer displacement, at 10 µM, stronger effect = higher value
# Sequence of Beta-adrenergic receptor kinase 1 (Homo sapiens) (P25098 whole entry, looked up): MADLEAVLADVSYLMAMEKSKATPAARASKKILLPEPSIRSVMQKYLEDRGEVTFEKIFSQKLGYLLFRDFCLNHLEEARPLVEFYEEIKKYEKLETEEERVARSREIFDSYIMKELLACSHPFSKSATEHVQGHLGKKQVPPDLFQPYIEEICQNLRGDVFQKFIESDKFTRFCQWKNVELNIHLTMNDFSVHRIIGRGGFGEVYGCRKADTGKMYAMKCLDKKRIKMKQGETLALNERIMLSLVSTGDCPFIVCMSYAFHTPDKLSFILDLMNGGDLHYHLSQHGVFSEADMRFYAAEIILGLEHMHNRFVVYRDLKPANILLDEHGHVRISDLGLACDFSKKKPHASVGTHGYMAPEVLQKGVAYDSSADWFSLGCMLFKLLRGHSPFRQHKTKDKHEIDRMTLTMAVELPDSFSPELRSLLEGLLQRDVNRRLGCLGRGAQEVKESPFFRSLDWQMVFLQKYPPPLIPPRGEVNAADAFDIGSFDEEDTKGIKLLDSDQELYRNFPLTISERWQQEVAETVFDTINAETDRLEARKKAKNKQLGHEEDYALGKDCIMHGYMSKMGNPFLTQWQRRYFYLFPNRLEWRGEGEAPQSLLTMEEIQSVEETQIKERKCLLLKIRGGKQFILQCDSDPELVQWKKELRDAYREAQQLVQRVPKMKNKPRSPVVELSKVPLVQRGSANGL
# [5] = target: Beta-2 adrenergic receptor (Homo sapiens) (UniProt P07550); test: agonist-induced loss of surface beta2AR – cell-based, FAP fluorogen, flow cytometry, validation set, pilot screen (AID 504459;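 active means percent response above 42, roughly 3 SD of non-fluorescent test compounds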;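 further: agonist-driven loss of surface beta2AR via internalization measured by FAP dye flow cytometry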); conditions: Am2.2-beta2AR cells, at 10 µM, stronger effect = higher value
# Sequence of Beta-2 adrenergic receptor (Homo sapiens) (P07550 whole entry, looked up): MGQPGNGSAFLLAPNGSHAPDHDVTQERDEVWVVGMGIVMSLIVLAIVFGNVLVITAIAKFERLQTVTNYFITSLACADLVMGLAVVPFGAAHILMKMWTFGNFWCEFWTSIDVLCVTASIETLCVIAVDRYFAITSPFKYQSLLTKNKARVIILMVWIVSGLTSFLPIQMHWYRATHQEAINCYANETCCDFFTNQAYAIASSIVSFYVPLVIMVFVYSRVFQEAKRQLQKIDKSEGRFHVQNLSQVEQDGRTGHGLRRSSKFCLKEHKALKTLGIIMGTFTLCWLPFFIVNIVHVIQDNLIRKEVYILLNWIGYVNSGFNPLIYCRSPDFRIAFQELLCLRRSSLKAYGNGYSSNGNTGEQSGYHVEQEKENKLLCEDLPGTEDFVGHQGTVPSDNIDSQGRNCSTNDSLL
# [6] = target: AP-2 complex subunit beta (Homo sapiens) (UniProt P63010); test: beta-arrestin/AP2 interaction blockers – biochemical, validation set, GST-AP2 beads, flow cytometry, pilot screen (AID 504541;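 active means inhibition above 54%, about 3 SD of non-fluorescent compounds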;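 further: AP2 carries R879A mutation and is captured from E. coli lysate; bead-bound FITC arrestin peptide fluorescence measuring arrestin peptide binding to AP2; 0% = DMSO wells and 100% = excess unlabeled arrestin peptide control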); conditions: FITC arrestin peptide, at 10 µM, stronger effect = higher value, AP2 beta2 appendage fragment, R879A mutant
# Sequence of AP-2 complex subunit beta (Homo sapiens) (P63010 whole entry, looked up, the tested form may be a part, one chain of several): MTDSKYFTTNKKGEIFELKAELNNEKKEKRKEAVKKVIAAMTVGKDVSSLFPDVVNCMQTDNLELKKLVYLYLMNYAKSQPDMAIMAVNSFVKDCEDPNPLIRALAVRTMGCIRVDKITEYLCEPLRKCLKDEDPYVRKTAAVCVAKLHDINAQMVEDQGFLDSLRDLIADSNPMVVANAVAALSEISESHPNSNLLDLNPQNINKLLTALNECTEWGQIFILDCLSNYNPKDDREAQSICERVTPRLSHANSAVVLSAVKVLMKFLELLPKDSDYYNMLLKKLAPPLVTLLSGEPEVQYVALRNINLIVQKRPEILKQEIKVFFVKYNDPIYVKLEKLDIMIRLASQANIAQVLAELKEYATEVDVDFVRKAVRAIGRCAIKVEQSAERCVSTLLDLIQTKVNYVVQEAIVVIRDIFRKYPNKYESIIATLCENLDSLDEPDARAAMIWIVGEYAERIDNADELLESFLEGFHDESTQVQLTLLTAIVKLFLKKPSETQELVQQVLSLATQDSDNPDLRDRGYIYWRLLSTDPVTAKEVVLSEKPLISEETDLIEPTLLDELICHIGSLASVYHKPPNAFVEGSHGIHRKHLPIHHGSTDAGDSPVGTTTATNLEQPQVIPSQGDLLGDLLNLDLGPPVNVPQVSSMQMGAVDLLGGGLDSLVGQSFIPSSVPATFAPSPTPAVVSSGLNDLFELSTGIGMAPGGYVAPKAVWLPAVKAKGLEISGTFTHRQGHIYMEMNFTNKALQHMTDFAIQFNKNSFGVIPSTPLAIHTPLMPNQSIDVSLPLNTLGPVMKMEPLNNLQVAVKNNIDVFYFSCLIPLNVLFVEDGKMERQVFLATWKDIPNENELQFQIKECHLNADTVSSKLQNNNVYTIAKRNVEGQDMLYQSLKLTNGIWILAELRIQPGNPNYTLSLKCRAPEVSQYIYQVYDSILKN
# [7] = cytosolic pH regulators acting via V-ATPase – S. cerevisiae, pHLuorin, HTS validation (AID 504600; in the data active means response above about 15%;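 further: plate controls were DMSO for no effect and reference compound for full effect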); conditions: V-ATPase proton transport, at 10 µM, stronger effect = higher value
# [8] = tested on: anti-desmoglein-3 scFv antibody binding to human DSG3; test: blockers of pathogenic pemphigus antibody–desmoglein-3 binding – biochemical, validation compound set, bead-based, flow cytometry, pilot screen (AID 588368;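 active means binding below the plate cutoff, the plate median minus 3 SD, with a reading above zero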;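 further: signal is the median channel fluorescence of bead-bound GFP antibody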); conditions: Protein G beads, DSG3-Fc, scFv-GFP binding, at 10 µM, stronger effect = lower value
# [9] = Nile Red efflux blockade in pump-expressing yeast – validation compound set, multiplex, phenotypic, pilot screen (AID 588506;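 active means efflux inhibition above 0.42, the validation set average plus 4 SD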;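 further: Nile Red retained in cells so higher fluorescence means more efflux inhibition; 0 = negative control wells and 1 = enniatin B 25 µM full block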); conditions: S. cerevisiae pump-expressing triplex, Nile Red efflux flow cytometry; at 10 µM; stronger effect = higher value; the pumps come from Candida albicans
# [10] = target: ATP-binding cassette sub-family B member 6 (Homo sapiens) (UniProt Q9NP58); test: blockers of ABCB6-driven porphyrin uptake – K562-ABCB6 cells, flow cytometry, validation set, pilot screen (AID 588550;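 active means inhibition above the screen-wide mean plus 3 SD, about 51%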;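 further: 0% = DMSO wells and 100% = benzethonium chloride 70 µM positive control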); conditions: K562-ABCB6 porphyrin accumulation, 1 h, at 10 µM, stronger effect = higher value
# Sequence of ATP-binding cassette sub-family B member 6 (Homo sapiens) (Q9NP58 whole entry, looked up): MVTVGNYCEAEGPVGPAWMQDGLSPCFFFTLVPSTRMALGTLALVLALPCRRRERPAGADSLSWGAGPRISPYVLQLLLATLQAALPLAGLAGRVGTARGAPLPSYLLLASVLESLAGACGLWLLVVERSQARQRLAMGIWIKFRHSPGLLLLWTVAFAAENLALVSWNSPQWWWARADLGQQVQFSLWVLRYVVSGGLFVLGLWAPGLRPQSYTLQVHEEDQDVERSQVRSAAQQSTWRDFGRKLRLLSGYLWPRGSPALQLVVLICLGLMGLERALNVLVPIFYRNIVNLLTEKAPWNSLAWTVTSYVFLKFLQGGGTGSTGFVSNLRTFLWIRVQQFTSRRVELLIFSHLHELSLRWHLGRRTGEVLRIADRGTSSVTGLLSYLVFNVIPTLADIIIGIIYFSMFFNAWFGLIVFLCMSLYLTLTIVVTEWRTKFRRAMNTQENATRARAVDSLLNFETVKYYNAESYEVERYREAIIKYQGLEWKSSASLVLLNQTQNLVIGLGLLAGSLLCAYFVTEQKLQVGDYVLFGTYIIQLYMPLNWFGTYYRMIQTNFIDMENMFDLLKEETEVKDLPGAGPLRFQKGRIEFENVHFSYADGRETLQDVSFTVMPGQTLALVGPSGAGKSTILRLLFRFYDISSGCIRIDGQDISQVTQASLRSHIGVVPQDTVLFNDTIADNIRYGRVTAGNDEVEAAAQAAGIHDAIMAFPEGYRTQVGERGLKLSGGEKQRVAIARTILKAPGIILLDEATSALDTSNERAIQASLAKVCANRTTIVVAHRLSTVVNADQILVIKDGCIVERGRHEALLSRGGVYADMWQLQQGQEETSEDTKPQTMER
# [11] = AML differentiation inducers, ER-HoxA9 marrow cells – cell-based, GFP/MAC1 double positive, flow cytometry, validation set, primary screen (AID 588685;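 active means differentiation response of at least 50%, scaled between solvent and reference control, from cells with both markers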;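 further: compound exposure lasts four days before antibody staining and flow analysis; 0% = DMSO wells and 100% = 5 µM fulvestrant positive control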); conditions: stronger effect = higher value, normalized: vehicle 0, fulvestrant 100
Compound,"GFP response, % of DMSO [1]",inhibition [2],superoxide response (% of plate) [3],aptamer binding inhibition [4],response [5],inhibition [6],response [7],binding (% of control) [8],efflux inhibition (fraction of control) [9],inhibition [10],differentiation response [11]
N#C/C(C(N)=O)=c1/ccc2c(c1)N1C3=C(CCCC3)CC3CCCCC31N=2 (centres undefined),100% (inactive),-74.8% (inactive),92.3% (inactive),-5% (inactive),5.12% (inactive),46.9% (inactive),-2.62% (inactive),98.3% (inactive),0.37 (inactive),-58% (inactive),-16.3% (inactive)
N=c1nc(N2CCCCC2)cc(N)n1O,98.9% (inactive),16.2% (inactive),89.4% (inactive),2% (inactive),-8.64% (inactive),33.9% (inactive),-5.96% (inactive),98.5% (inactive),0.37 (inactive),115% (active),8.19% (inactive)
COc1ccc(-c2[nH]ncc2CN(CCO)Cc2cccs2)c(F)c1,97.2% (inactive),5.61% (inactive),92.5% (inactive),5% (inactive),-21% (inactive),53.1% (inactive),-4.99% (inactive),99.8% (inactive),0.08 (inactive),-5% (inactive),-0.18% (inactive)
CC(NCCc1ccc(O)cc1)C(O)c1ccc(O)cc1 (centres undefined),101% (inactive),-13.9% (inactive),96.5% (inactive),2% (inactive),0.53% (inactive),5.41% (inactive),-1.74% (inactive),103% (inactive),-0.31 (inactive),10% (inactive),-8.19% (inactive)
CN(C)CCCN1c2ccccc2Sc2ccc(Cl)cc21,94.3% (inactive),7.43% (inactive) and 1.61% (inactive),98.3% (inactive) and 93.3% (inactive),-6% (inactive) and -20% (inactive),17.4% (inactive) and 15.9% (inactive),-3.39% (inactive) and -5.93% (inactive),10.8% (inactive) and 0.91% (inactive),107% (inactive) and 114% (inactive),-0.17 (inactive) and 0.55 (active),10% (inactive) and 13% (inactive),-7.37% (inactive) and 5.73% (inactive)
CC(=O)CSc1ncnc2c1cnn2-c1ccccc1,92.6% (inactive),10.3% (inactive),85.6% (inactive),1% (inactive),6.9% (inactive),14.5% (inactive),-1.56% (inactive),105% (inactive),0.09 (inactive),7% (inactive),6.55% (inactive)
C[C@]12C[C@H](O)[C@H]3[C@@H](CCC4=CC(=O)CC[C@@]43C)[C@@H]1CC[C@@H]2C(=O)CO,96.4% (inactive),31.7% (inactive),103% (inactive),4% (inactive),4.9% (inactive),-0.36% (inactive),6.31% (inactive),104% (inactive),-0.56 (inactive),12% (inactive),4.91% (inactive)
CCCCCCCC(=O)OCC(=O)[C@@]1(O)CC[C@H]2[C@@H]3CCC4=CC(=O)CC[C@]4(C)[C@H]3[C@@H](O)C[C@@]21C,101% (inactive),11% (inactive),108% (inactive),4% (inactive),0.19% (inactive),-9.35% (inactive),10.5% (inactive),97.1% (inactive),0.74 (active),14% (inactive),5.13% (inactive)
CC(C)CC(=O)Nc1ccc2oc(-c3ccncc3)nc2c1,95.9% (inactive),10.3% (inactive),102% (inactive),5% (inactive),-11.1% (inactive),-5.82% (inactive),-0.11% (inactive),105% (inactive),-0.02 (inactive),11% (inactive),-2.46% (inactive)
